According to ChEMBL document CHEMBL2218924, “A broad activity screen in support of a chemogenomic map for kinase signalling research and drug discovery” (Biochem J, 2013):

Legend:
[1] = target: Calcium/calmodulin-dependent protein kinase type 1 (Homo sapiens) (UniProt Q14012); settings: at 1 µM
[2] = target: Calcium/calmodulin-dependent protein kinase type 1 (Homo sapiens) (UniProt Q14012); settings: at 10 µM
[3] = target: Calcium/calmodulin-dependent protein kinase type II subunit beta (Homo sapiens) (UniProt Q13554); settings: at 1 µM
Chain of Calcium/calmodulin-dependent protein kinase type II subunit beta (Homo sapiens) (Q13554 whole entry): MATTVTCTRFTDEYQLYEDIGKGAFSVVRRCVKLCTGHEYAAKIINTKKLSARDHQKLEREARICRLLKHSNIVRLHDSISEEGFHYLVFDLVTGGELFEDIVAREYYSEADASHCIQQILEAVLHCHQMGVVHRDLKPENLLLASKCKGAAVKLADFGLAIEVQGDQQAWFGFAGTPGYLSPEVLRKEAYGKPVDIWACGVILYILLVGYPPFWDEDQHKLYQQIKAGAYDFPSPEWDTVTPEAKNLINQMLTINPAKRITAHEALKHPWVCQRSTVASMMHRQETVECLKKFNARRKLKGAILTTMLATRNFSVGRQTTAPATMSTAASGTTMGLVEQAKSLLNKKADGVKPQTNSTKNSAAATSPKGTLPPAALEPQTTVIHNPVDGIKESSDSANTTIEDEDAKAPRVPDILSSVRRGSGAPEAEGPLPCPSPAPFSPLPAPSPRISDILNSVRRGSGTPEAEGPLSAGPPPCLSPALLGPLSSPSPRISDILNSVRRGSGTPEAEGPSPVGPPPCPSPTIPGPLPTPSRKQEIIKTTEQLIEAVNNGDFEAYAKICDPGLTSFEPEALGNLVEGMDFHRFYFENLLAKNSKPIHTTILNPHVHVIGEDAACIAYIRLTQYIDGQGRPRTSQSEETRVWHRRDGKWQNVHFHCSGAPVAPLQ

[4] = target: Calcium/calmodulin-dependent protein kinase type II subunit beta (Homo sapiens) (UniProt Q13554); settings: at 10 µM
[5] = target: Calcium/calmodulin-dependent protein kinase type II subunit gamma (Homo sapiens) (UniProt Q13555); settings: at 1 µM
Chain of Calcium/calmodulin-dependent protein kinase type II subunit gamma (Homo sapiens) (Q13555 whole entry): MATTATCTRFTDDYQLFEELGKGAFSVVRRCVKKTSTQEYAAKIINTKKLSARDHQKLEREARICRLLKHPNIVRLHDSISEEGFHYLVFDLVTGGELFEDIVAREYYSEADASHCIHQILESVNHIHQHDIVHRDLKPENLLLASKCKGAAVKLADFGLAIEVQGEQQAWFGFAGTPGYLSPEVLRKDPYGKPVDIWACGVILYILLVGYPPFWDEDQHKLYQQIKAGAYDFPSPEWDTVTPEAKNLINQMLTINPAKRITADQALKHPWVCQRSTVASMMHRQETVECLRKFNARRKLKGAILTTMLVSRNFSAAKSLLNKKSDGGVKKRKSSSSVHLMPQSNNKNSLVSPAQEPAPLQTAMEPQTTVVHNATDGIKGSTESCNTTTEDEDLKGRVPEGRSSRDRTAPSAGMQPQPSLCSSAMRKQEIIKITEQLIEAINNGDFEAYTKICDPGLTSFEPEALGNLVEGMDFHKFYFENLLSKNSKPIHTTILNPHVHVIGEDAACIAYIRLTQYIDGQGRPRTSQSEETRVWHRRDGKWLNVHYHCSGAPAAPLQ

[6] = target: Calcium/calmodulin-dependent protein kinase type II subunit gamma (Homo sapiens) (UniProt Q13555); settings: at 10 µM
[7] = target: Calcium/calmodulin-dependent protein kinase type II subunit delta (Homo sapiens) (UniProt Q13557); settings: at 1 µM
Chain of Calcium/calmodulin-dependent protein kinase type II subunit delta (Homo sapiens) (Q13557 whole entry): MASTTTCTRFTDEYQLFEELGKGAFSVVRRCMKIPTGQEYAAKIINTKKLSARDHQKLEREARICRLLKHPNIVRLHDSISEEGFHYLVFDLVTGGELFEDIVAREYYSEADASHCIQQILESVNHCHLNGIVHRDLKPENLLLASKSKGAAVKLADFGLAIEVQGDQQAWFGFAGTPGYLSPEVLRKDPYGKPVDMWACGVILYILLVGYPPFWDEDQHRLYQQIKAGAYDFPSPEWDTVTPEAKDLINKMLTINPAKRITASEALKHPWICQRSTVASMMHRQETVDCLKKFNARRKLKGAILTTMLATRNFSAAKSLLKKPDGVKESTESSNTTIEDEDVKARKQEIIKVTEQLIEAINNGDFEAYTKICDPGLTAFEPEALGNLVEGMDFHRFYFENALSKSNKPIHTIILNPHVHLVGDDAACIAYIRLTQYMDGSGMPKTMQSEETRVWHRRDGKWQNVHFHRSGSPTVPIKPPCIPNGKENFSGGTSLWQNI

[8] = target: Calcium/calmodulin-dependent protein kinase type II subunit delta (Homo sapiens) (UniProt Q13557); settings: at 10 µM
[9] = target: T1, Calcium/calmodulin-dependent protein kinase type IV (Homo sapiens) (UniProt Q16566); settings: at 1 µM
T1 sequence (whole entry): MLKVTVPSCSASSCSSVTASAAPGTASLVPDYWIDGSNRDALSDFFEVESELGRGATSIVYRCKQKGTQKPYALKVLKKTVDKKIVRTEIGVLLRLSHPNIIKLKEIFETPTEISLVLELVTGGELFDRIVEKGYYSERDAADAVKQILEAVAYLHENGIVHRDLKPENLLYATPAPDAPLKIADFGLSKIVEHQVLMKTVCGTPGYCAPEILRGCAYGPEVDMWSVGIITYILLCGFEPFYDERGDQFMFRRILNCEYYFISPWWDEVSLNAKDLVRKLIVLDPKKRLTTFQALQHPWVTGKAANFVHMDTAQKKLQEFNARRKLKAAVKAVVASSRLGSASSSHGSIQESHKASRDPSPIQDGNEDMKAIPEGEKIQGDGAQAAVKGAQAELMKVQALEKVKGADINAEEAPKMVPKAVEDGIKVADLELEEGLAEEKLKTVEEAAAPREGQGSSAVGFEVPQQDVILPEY

[10] = target: T1, Calcium/calmodulin-dependent protein kinase type IV (Homo sapiens); settings: at 10 µM
[11] = target: Death-associated protein kinase 1 (Homo sapiens) (UniProt P53355); settings: at 10 µM
Chain of Death-associated protein kinase 1 (Homo sapiens) (P53355 whole entry, looked up): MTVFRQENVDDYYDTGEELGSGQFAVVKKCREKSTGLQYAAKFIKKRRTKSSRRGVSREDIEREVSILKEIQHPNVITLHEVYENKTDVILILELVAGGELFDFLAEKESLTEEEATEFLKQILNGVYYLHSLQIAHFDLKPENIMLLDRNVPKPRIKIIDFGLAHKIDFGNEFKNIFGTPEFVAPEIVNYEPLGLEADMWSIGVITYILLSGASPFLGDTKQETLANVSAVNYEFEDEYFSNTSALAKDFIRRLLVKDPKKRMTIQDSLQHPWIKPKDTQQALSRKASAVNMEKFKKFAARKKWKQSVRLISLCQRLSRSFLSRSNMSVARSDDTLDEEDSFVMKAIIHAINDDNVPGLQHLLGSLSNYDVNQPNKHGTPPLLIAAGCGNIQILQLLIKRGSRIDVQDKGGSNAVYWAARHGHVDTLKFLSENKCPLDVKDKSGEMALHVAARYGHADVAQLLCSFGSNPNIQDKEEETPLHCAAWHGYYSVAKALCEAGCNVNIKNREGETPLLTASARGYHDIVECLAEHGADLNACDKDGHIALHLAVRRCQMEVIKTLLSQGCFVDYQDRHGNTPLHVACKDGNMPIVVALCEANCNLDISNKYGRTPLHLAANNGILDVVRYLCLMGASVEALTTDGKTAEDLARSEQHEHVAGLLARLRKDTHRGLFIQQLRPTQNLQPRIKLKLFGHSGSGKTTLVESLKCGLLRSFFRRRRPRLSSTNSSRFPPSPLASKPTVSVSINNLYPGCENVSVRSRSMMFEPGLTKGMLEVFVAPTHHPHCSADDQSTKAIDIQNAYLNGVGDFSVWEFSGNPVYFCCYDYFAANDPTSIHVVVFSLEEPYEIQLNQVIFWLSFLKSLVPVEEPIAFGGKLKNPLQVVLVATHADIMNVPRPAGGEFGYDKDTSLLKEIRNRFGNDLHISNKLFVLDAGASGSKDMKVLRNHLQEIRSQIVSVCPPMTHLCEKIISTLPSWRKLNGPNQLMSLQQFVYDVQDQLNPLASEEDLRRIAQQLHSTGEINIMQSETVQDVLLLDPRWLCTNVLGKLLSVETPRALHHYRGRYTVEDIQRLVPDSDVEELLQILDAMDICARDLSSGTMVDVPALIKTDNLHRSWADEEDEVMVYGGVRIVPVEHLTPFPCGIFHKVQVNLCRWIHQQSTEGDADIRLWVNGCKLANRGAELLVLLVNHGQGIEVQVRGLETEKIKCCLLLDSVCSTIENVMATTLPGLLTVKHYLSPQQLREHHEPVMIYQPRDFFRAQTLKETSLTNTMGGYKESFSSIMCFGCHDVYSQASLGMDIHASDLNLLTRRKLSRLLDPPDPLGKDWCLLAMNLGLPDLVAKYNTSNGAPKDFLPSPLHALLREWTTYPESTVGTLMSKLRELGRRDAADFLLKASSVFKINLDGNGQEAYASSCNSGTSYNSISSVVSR

[12] = target: Death-associated protein kinase 2 (Homo sapiens) (UniProt Q9UIK4); settings: at 1 µM
Chain of Death-associated protein kinase 2 (Homo sapiens) (Q9UIK4 whole entry, looked up): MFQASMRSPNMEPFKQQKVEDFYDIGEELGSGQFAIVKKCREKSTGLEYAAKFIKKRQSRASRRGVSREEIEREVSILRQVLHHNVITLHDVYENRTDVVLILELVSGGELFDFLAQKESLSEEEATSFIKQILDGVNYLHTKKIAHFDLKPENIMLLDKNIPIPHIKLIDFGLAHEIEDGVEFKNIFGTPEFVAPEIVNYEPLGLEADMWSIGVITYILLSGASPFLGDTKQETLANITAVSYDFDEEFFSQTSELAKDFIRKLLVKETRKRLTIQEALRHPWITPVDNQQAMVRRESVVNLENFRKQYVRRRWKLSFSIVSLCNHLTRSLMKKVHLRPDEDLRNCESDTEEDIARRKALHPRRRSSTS

[13] = target: Death-associated protein kinase 2 (Homo sapiens) (UniProt Q9UIK4); settings: at 10 µM
[14] = target: T2, Serine/threonine-protein kinase DCLK2 (Homo sapiens) (UniProt Q8N568); settings: at 1 µM
T2 sequence (whole entry): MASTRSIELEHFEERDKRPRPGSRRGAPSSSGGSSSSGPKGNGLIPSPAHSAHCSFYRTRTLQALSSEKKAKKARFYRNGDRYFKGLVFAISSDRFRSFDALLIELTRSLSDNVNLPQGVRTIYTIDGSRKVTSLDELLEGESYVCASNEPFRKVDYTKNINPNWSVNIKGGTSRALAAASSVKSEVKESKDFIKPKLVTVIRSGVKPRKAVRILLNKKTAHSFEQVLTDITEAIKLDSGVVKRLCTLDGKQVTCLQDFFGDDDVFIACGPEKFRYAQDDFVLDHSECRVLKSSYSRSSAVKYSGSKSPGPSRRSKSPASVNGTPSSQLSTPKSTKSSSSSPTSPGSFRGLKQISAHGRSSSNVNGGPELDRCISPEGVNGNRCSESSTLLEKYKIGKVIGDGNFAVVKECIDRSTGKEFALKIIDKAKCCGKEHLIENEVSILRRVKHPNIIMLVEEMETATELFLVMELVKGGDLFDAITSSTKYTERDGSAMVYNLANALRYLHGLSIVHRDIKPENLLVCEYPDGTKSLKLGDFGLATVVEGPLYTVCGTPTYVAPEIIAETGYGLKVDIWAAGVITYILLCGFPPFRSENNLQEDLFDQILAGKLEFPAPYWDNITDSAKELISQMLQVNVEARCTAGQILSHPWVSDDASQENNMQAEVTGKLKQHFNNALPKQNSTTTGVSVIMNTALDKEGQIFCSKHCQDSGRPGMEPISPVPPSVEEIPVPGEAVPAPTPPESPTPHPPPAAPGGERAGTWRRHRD

[15] = target: T2, Serine/threonine-protein kinase DCLK2 (Homo sapiens); settings: at 10 µM
[16] = target: T3, Discoidin domain-containing receptor 2 (Homo sapiens) (UniProt Q16832); settings: at 1 µM
T3 sequence (whole entry): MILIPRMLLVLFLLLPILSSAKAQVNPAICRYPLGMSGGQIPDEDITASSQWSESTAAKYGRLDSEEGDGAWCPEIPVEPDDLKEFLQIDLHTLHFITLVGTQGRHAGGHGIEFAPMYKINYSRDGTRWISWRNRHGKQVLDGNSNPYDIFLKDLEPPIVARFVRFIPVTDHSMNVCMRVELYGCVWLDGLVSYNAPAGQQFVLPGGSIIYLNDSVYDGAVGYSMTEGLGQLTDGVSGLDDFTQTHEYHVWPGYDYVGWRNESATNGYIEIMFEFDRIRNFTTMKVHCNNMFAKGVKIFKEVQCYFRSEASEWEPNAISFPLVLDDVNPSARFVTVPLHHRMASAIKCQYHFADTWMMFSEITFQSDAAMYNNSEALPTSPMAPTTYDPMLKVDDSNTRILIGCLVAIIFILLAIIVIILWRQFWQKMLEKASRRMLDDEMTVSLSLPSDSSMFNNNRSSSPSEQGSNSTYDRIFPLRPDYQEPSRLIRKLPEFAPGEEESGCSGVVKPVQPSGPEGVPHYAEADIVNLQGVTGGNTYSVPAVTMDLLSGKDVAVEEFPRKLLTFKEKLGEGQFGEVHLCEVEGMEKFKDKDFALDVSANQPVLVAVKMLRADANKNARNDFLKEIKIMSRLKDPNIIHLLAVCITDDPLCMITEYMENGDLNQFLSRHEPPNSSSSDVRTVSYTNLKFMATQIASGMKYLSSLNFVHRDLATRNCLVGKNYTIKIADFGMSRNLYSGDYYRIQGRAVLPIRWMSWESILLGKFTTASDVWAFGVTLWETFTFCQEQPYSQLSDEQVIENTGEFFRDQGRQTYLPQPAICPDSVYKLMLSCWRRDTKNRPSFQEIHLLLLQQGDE

[17] = target: T3, Discoidin domain-containing receptor 2 (Homo sapiens); settings: at 10 µM
[18] = target: T4, Myotonin-protein kinase (Homo sapiens) (UniProt Q09013); settings: at 1 µM
T4 sequence (whole entry): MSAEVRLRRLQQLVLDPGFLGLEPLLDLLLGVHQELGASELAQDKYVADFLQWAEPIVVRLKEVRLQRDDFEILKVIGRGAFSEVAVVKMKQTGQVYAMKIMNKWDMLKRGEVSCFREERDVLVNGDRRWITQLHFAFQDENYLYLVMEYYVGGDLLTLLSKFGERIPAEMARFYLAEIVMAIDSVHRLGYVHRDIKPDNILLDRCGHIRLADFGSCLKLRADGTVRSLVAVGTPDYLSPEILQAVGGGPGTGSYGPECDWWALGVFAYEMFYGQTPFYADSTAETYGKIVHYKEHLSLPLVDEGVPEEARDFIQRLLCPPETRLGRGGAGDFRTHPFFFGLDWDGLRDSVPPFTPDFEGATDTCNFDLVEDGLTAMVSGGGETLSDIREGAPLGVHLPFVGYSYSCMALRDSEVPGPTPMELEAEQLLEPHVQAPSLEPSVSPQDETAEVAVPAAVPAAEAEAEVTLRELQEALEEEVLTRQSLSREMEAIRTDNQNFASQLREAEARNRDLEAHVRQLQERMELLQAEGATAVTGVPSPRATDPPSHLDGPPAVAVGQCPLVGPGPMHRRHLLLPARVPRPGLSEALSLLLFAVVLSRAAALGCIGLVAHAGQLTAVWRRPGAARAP

[19] = target: T4, Myotonin-protein kinase (Homo sapiens); settings: at 10 µM
[20] = target: T5, Serine/threonine-protein kinase 17A (Homo sapiens) (UniProt Q9UEE5); settings: at 1 µM
T5 sequence (whole entry): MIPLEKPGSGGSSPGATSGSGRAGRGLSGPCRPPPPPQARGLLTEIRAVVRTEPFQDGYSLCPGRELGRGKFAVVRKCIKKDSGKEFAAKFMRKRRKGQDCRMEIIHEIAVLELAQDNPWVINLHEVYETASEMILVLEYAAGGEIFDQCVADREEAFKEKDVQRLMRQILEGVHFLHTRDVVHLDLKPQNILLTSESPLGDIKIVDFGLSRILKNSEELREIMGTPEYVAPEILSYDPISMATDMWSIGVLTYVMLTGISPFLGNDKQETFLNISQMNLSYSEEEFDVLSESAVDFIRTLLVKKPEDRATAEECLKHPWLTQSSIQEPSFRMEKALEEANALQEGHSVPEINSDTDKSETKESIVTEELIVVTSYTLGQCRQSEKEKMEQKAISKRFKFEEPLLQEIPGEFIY

Chain of Calcium/calmodulin-dependent protein kinase type 1 (Homo sapiens) (Q14012 whole entry, looked up): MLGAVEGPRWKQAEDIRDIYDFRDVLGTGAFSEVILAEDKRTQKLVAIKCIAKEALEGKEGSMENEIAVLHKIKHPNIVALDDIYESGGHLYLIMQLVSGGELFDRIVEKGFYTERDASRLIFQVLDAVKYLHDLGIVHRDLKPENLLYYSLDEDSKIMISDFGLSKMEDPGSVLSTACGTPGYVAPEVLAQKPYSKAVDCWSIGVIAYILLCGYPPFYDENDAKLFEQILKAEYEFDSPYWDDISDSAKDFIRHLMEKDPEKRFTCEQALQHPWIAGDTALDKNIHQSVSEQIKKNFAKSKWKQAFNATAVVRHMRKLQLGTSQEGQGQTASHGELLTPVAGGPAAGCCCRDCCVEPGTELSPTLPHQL

Compound	residual activity [1]	residual activity [2]	residual activity [3]	residual activity [4]	residual activity [5]	residual activity [6]	residual activity [7]	residual activity [8]	residual activity [9]	residual activity [10]	residual activity [11]	residual activity [12]	residual activity [13]	residual activity [14]	residual activity [15]	residual activity [16]	residual activity [17]	residual activity [18]	residual activity [19]	residual activity [20]
CN(C)c1ccc(/C=C2\C(=O)Nc3ccccc32)cc1	122%	116%	101%	76%	92%	46%	89%	35%	87%	89%	80%	102%	88%	88%	101%	104%	99%	111%	130%	25%
O=C1NC(=O)/C(=C\c2ccc3nccnc3c2)S1	109%	80%	65%	18%	91%	34%	76%	28%	109%	84%	78%	68%	27%	73%	71%	109%	101%	114%	122%	63%
CO[C@@H]1[C@H](N(C)C(=O)c2ccccc2)C[C@H]2O[C@]1(C)n1c3ccccc3c3c4c(c5c6ccccc6n2c5c31)C(=O)NC4	84%	29%	18%	4%	10%	-1%	5%	1%	98%	50%	72%	71%	54%	75%	38%	106%	69%		90%	16%
Oc1c2ccccc2c2c3c(cccc13)N=N2	77%	32%			37%	8%	43%	8%	73%	24%	68%	87%	43%	116%	51%	93%	92%		68%	6%
Cn1cc(/C=C2\C(=O)Nc3ccc(S(N)(=O)=O)cc32)c2ccccc21	54%	12%	65%	58%	23%	-1%	23%	7%	120%	62%	85%	92%	94%	97%	77%	94%	99%	80%	120%	22%
Nc1cccc(-c2cc3c(Oc4cccc(O)c4)ncnc3[nH]2)c1	88%	66%	75%	23%	40%	10%	42%	10%			101%	102%	91%	104%	78%	23%	4%	98%	84%	82%
Cc1cccc(-c2[nH]c(C(C)(C)C)nc2-c2ccc3c(c2)OCO3)n1			93%	88%		99%	105%	99%	129%	88%	77%			86%	99%		98%	145%	143%	
O=c1cc(-c2cccc3c2Sc2ccccc2S3)oc(N2CCOCC2)c1	113%	87%	96%	82%	101%	85%	96%	84%	114%	98%	81%	106%	89%	118%	85%	93%	100%	120%	105%	106%
Cc1cc2ncc(-c3ccccc3)nc2cc1C		89%	101%	92%		94%		81%	108%	100%	88%	99%		95%	67%	102%	90%	97%	135%	70%
Cn1cnc2cc3c(Nc4cccc(Br)c4)ncnc3cc21	103%	54%	93%	89%	85%	43%	97%	52%	105%	86%	99%	96%	113%	102%	110%	75%	60%	112%	111%	64%
c1ccc(-c2n[nH]cc2-c2ccnc3ccccc23)nc1		83%	96%	68%	94%	69%	96%	80%	139%	78%	88%	103%			101%	102%	98%	127%	140%	
